Where “and” joins values, the source holds several entries; their conditions need not be identical. Equal entries are not always repeated. The source holds several records for some structures; these can differ, active in one and inactive in another. Calls of active or inactive are those of the source. Rule for the calls: active = hit-call score of the fitted dose curve at least 0.9, where 1 is the maximum; inactive = score below 0.9.
Assay: ATG_ISRE_CIS: Attagene CIS-FACTORIAL HepG2 Assay for human Interferon Regulatory Factor 1 (IRF1) binding to an Interferon-Stimulated Response Element (ISRE) (AID 2282948)
Conditions: HepG2 ISRE cis-reporter (Attagene), mRNA transcription readout; actives raise or lower the signal
Experimental: ATG_CIS is a cell-based, multiplexed-readout assay that uses HepG2, a human liver cell line, with measurements taken at 24 hours after chemical dosing in a 24-well plate.ATG_ISRE_CIS is one of 52 assay component(s) measured or calculated from the ATG_CIS assay. It is designed to make measurements of mRNA induction, a form of inducible reporter, as detected with fluorescence intensity signals by Reverse transcription polymerase chain reaction (RT-PCR) and Capillary electrophoresis technology.Data from the assay component ATG_ISRE_CIS was analyzed into 1 assay endpoint. This assay endpoint, ATG_ISRE_CIS, was analyzed with bidirectional fitting relative to DMSO as the negative control and baseline of activity. Using a type of inducible reporter, measures of mRNA for gain or loss-of-signal activity can be used to understand the reporter gene at the transcription factor-level as they relate to the gene IRF1. Furthermore, this assay endpoint can be referred to as a primary readout, because this assay has produced multiple assay endpoints where this one serves a reporter gene function. To generalize the intended target to other relatable targets, this assay endpoint is annotated to the dna binding intended target family, where the subfamily is interferon regulatory factors.
Human liver HepG2 cells are transiently transfected with multiple reporter transcription units (MRTUs) in 6-well plates using FuGene 6 reagent (Roche; 3 ml FuGene/1 mg DNA). The MRTU constructs are regulated by a cis-regulating element (promoter). […] A major difference between the CIS and TRANS system is that in CIS activities of endogenous TFs are measured, whereas the TRANS assay evaluates changes in activities of exogenous, chimeric NR-Gal4 proteins. […] At the end of 24 hour incubation, total RNA was isolated using TriZol reagent (Invitrogen). The isolated RNA is then reverse-transcribed using oligo(dT) primer and Mo-MLV reverse transcriptase (Invitrogen) with DNAse I (Ambion) treatment for 30 min. The one-tenth of the produced cDNA was amplified by PCR using Taq DNA polymerase (Invitrogen) and two reporter sequence-specific primers. The PCR products were fluorescently labeled by primer extension with 6-arboxyfluorescein (6-FAM) 5'-labeled reporter sequence-specific primer (2 min at 95 C, 20 s at 68 C and 10 min at 72 C) and these products were digested with 5U of HpaI (New England Biolabs) for 2h at 37 C. The fragments were purified using Qiaquick PCR columns (Qiagen), analyzed on an ABI 3130xL genetic analyzer (Applied Biosystems) with peak positions identified by using a set of X-rhodamine (ROX)-labeled MapMarker1000 molecular weight standards (BioVentures). The raw capillary electrophoresis data was processed using Attagraph software (Attagene).
In the case of `c1ccc(-c2ccccc2)cc1`, the AC50 is reported as 110 µM (active). With `O=C(N[C@H]1CN2CCC1CC2)c1cc2ccoc2cn1` the AC50 was 82.4 µM (active). For `CCCCCCCCCC[N+](C)(C)CCCCCCCCCC`, the AC50 was 24.9 µM (active). With `Oc1c(Cl)c(Cl)c(Cl)c(Cl)c1Cl` the outcome was “inactive” and the AC50 was 78.7 µM (active) and 51 µM (active). For `CCC(=O)O[C@H]1CC[C@H]2[C@@H]3CCC4=CC(=O)CC[C@]4(C)[C@H]3CC[C@]12C`, the outcome was “inactive” and the AC50 was 100 µM (active) and 131 µM (active). For `Cc1ccccc1CO[C@@H]1C[C@@]2(C(C)C)CC[C@]1(C)O2`, the outcome was “inactive”. In the case of `CCOP(=S)(OCC)SCSC(C)(C)C`, the AC50 is reported as 63.5 µM (active) and the outcome is reported as “inactive”. For `CCCCCCOC(=O)c1ccccc1C(=O)OCCCCCC`, the outcome was “inactive”. With `CC(C)C(=O)OCC(C)(C)C(OC(=O)C(C)C)C(C)C` (stereo not given) the outcome was “inactive”. With `ClC1=C(Cl)[C@]2(Cl)[C@@H]3[C@H]4C[C@H]([C@@H]5O[C@H]45)[C@@H]3[C@@]1(Cl)C2(Cl)Cl` the outcome was “inactive”. For `CCOCCOC(C)=O`, the outcome was “inactive”. With `CC(C)(O)C(=O)Nc1ccc([N+](=O)[O-])c(C(F)(F)F)c1` the outcome was “inactive”. With `Oc1ccc(Cl)cc1Cl` the outcome was “inactive”. In the case of `Cc1cc2c3c(c1)C(c1ccccc1)=N[C@@H](NC(=O)c1ccncc1)C(=O)N3CC2`, the AC50 is reported as 102 µM (active). For `ClC1=C(Cl)[C@]2(Cl)[C@@H]3[C@@H]4C[C@@H]([C@H]5O[C@@H]45)[C@@H]3[C@@]1(Cl)C2(Cl)Cl`, the AC50 was 80.5 µM (active). With `Clc1ccc(C(c2ccccc2Cl)C(Cl)(Cl)Cl)cc1` (stereo not given) the outcome was “inactive” and the AC50 was 70.5 µM (active) and 82.3 µM (active). With `NS(=O)(=O)C(F)(F)C(F)(F)C(F)(F)C(F)(F)C(F)(F)C(F)(F)C(F)(F)C(F)(F)F` the AC50 was 91.1 µM (active) and 35.8 µM (active) and the outcome was “inactive”. With `O=C(O)C(F)(F)C(F)(F)C(F)(F)C(F)(F)C(F)(F)C(F)(F)C(F)(F)C(F)(F)F` the AC50 was 150 µM (active) and 46.3 µM (active) and the outcome was “inactive”. With `ClC(Cl)=C(c1ccc(Cl)cc1)c1ccc(Cl)cc1` the outcome was “inactive” and the AC50 was 100 µM (active). In the case of `OCC(O)CO`, the outcome is reported as “inactive”. For `O=C(O)C(F)(F)C(F)(F)C(F)(F)C(F)(F)C(F)(F)C(F)(F)C(F)(F)C(F)(F)C(F)(F)F`, the AC50 was 48.2 µM (active) and 33.8 µM (active) and 90.4 µM (active). With `CCC(C)(CC)c1cc(NC(=O)c2c(OC)cccc2OC)on1` the outcome was “inactive”. For `O=S(=O)(O)C(F)(F)C(F)(F)C(F)(F)C(F)(F)F`, the outcome was “inactive”. With `Cc1cccc(C)c1N` the outcome was “inactive”. With `CC(C)(c1ccccc1)c1ccc(O)cc1` the outcome was “inactive”. With `O=C(NC(=O)c1c(F)cccc1F)Nc1cc(Cl)c(OC(F)(F)C(F)F)c(Cl)c1` the outcome was “inactive”. For `Clc1ccc(C(Cl)(Cl)Cl)cc1`, the outcome was “inactive”. For `C=CC(=O)NCNC(=O)C=C`, the outcome was “inactive”. In the case of `Cc1ccccc1[N+](=O)[O-]`, the outcome is reported as “inactive”. In the case of `Cc1ccc(O)c(C)c1`, the outcome is reported as “inactive”. With `CCC(C)(c1ccc(O)cc1)c1ccc(O)cc1` the AC50 was 45.6 µM (active) and 50.3 µM (active) and 33.4 µM (active) and the outcome was “inactive”. With `Sc1ccccc1` the outcome was “inactive”.
